Potency and outcome data for 11 molecules are collected here from PubChem BioAssay (Tox21).

For assay [1], the target named is Retinoic acid receptor RXR-alpha (Homo sapiens) (UniProt P19793). Description: qHTS assay to identify small molecule agonists of the RXR signaling pathway (AID 1159527; calls by dose curve; further: nearly all actives have a fitted effect of over 35% in size; further: potency means the concentration at half of the fitted maximal effect). A digest of the protocol:
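Cells plated at 2,000/well, rested 5 hr at 37 C, pin-dosed with DMSO compound solutions, incubated 16 hr, then loaded with B/G FRET substrate for 2 hr at RT before dual-emission fluorescence reading.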
(In qHTS, concentration-response curves come from the screen itself.)

A short description of assay [2]: qHTS assay to identify small molecule antagonists of the retinoic acid receptor (RAR) signaling pathway (AID 1159552; further: nearly all actives have a fitted effect of over 50% in size; further: potency means the concentration at half of the fitted maximal effect). A digest of the protocol: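 Retinol at 1 uM final stimulated RARE-luciferase expression in C3RL4 cells exposed to test compounds for 6 hr at 37 C. Reduced luminescence, read 30 min after detection reagent, indicated pathway antagonism.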
A short description of assay [3]: qHTS assay to identify small molecule antagonists of the estrogen related receptor (ERR) signaling pathway from Tox21 library - cell viability counter screen (AID 1224834). Further: nearly all actives have a fitted effect of over 30% in size. Further: potency means the concentration at half of the fitted maximal effect. A digest of the protocol:
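Compounds in DMSO were pinned onto ERR cells that had been incubated for 6 h, and the plates were held at 37 C for 17.5 h. CellTiter-Fluor reagent was then added and fluorescence was measured after 30 min.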

Assay [4] concerns the target Luciferin 4-monooxygenase (Photinus pyralis) (UniProt P08659). Briefly: qHTS assay to identify small molecule inhibitors of firefly luciferase (AID 1224835). Further: series mostly up to about 120 µM; nearly all actives have a fitted effect of over 25% in size. A digest of the protocol:
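Biochemical qHTS: compounds run as interplate titrations against purified firefly enzyme, with D-luciferin and ATP each at its KM concentration. Light output recorded by CCD imaging.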

The nature of assay [5]: qHTS RealTime-Glo MT Cell Viability Assay in HEK293 cells - 32 hour (AID 1224868). Further: nearly all actives have a fitted effect of over 50% in size. Further: potency means the concentration at half of the fitted maximal effect. A digest of the protocol: (§1)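 Quantitative high-throughput screen of the Tox21 10K library in HEK293: cells and RealTime-Glo reagents plated together, compound added at 5 h, luminescence monitored through 40 h at 37 C.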
Assay [6] is described as follows: A CellTox Green Cytotoxicity Assay to monitor cytotoxicity in HEK293 cells - 24 hour (AID 1224875). Further: nearly all actives have a fitted effect of over 45% in size. Further: potency means the concentration at half of the fitted maximal effect. A digest of the protocol:
(§2)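 Dead-cell fluorescence measured kinetically: asymmetric cyanine dye, HEK293, 600 cells/well, 5 h settle, 23 nL cpd/DMSO, 37 C, reads 0–40 h every 8 h.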

Assay [7] is described as follows: A CellTox Green Cytotoxicity Assay to monitor cytotoxicity in HepG2 cells - 24 hour (AID 1224878). Further: nearly all actives have a fitted effect of over 45% in size. Further: potency means the concentration at half of the fitted maximal effect. A digest of the protocol:
(§3)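 First, HepG2 cells (600/well) mixed with reagent were plated; second, after 5 h at 37 C they received compounds via pintool; third, fluorescence was measured at 0 h through 40 h at 8 h intervals.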

The nature of assay [8]: A CellTox Green Cytotoxicity Assay to monitor cytotoxicity in HepG2 cells - 40 hour (AID 1224879). Further: nearly all actives have a fitted effect of over 40% in size. Further: potency means the concentration at half of the fitted maximal effect. A digest of the protocol:
as §3

A short description of assay [9]: A CellTox Green Cytotoxicity Assay to monitor cytotoxicity in HepG2 cells - 32 hour (AID 1224883). Further: nearly all actives have a fitted effect of over 50% in size. Further: potency means the concentration at half of the fitted maximal effect. A digest of the protocol:
as §3

Assay [10] can be described thus: A CellTox Green Cytotoxicity Assay to monitor cytotoxicity in HEK293 cells - 8 hour (AID 1224884). Further: nearly all actives have a fitted effect of over 35% in size. Further: potency means the concentration at half of the fitted maximal effect. A digest of the protocol:
as §2

Assay [11] in a line: qHTS RealTime-Glo MT Cell Viability Assay in HEK293 cells - 24 hour (AID 1224886). Further: nearly all actives have a fitted effect of over 50% in size. Further: potency means the concentration at half of the fitted maximal effect. A digest of the protocol:
as §1

Assay [12] addresses Thyrotropin-releasing hormone receptor (Homo sapiens) (UniProt P34981). Briefly: qHTS assay to identify small molecule agonists of the thyrotropin-releasing hormone receptor (TRHR) signaling pathway (AID 1346891; calls by dose curve;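 further: HEK293 cells expressing TRHR with calcium dye readout; series mostly up to about 58 µM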). A digest of the protocol: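 Cells: TRHR-Hek293, seeded and incubated 18 h. Dye loading: 2 h at 37 °C. Compound added from DMSO stock by pin tool. Read-out: kinetic calcium fluorescence over 3 min.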

Assay [13] is described as follows: Caspase-3/7 induction in HepG2 cells by small molecules, qHTS cell viability counter screen (AID 1346981). Further: nearly all actives have a fitted effect of over 30% in size. Further: potency means the concentration at half of the fitted maximal effect. A digest of the protocol:
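In this quantitative HTS counter screen, compounds delivered in DMSO were left on unmodified HepG2 cells for 16 hr at 37 C. Viability was then determined fluorometrically with CellTiter-Fluor, in parallel with caspase-3/7 induction in the same wells.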

The target of assay [14] is Cytochrome P450 2C9 (Homo sapiens) (UniProt P11712). Briefly: Cytochrome P450 Family 2 Subfamily C Member 9 (CYP2C9) small molecule antagonists: luciferase reporter qHTS assay (AID 1671198). Further: nearly all actives have a fitted effect of over 50% in size. Further: potency means the concentration at half of the fitted maximal effect. A digest of the protocol:
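P450-Glo proluciferin substrate with CYP2C9 enzyme; 10 min RT preincubation, then NADPH regeneration 1 h at 37C; luciferin detection reagent 20 min RT, luminescence in relative luminescence units.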

The nature of assay [15]: qHTS assay to identify small molecule antagonists of the retinoid acid receptor (RAR) signaling pathway - cell viability counter screen (AID 1159551). Further: nearly all actives have a fitted effect of over 35% in size. A digest of the protocol: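 ATP-based viability, C3RL4 cells, 6 h at 37 C with 1 uM final retinol co-added after compound; luminescence read 30 min post CellTiter-Glo, RT.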
Assay [16] in a line: qHTS assay to identify small molecule agonists of the constitutive androstane receptor (CAR) signaling pathway - cell viability counter screen (AID 1224836). Further: nearly all actives have a fitted effect of over 45% in size. Further: potency means the concentration at half of the fitted maximal effect. A digest of the protocol:
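Cells were seeded and incubated 4 hrs. Compounds were added across 15 concentrations together with PK11195 at 0.75 uM final. Plates were incubated 23 hrs at 37 C. CellTiter-Fluor was added and fluorescence measured.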

A short description of assay [17]: qHTS assay to identify small molecule antagonists of the constitutive androstane receptor (CAR) signaling pathway - cell viability counter screen (AID 1224837). Further: nearly all actives have a fitted effect of over 45% in size. Further: potency means the concentration at half of the fitted maximal effect. A digest of the protocol: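 Cells are seeded, rested 4 hr at 37 C/5% CO2, dosed with compound (15-point series) and 50 nM CITCO, incubated a further 23 hr, and then CellTiter-Fluor reagent is added before fluorescence is read. The line is HepG2 with stable hCAR and CYP2B6-2.2kb.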

Assay [18] in a line: qHTS RealTime-Glo MT Cell Viability Assay in HepG2 cells - 24 hour (AID 1224867). Further: nearly all actives have a fitted effect of over 50% in size. Further: potency means the concentration at half of the fitted maximal effect. A digest of the protocol: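 Compound treatment began 5 h after plating HepG2 cells (600/well) with NanoLuc luciferase and prosubstrate. Plates stayed at 37 C for 40 h; luminescence was captured at six time points, 0 h through 40 h.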
A short description of assay [19]: qHTS assay to identify small molecule antagonists of the sonic hedgehog signaling (Shh) pathway - cell viability counter screen (AID 1259367). Further: nearly all actives have a fitted effect of over 55% in size. Further: potency means the concentration at half of the fitted maximal effect. A digest of the protocol: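 Fluorescence read-out (CellTiter-Fluor, 1 hr at 37C) taken after 23 hr compound treatment of 3T3 Gli1-Luc cells stimulated with conditioned medium. Cells were seeded at 2,000 per well and pre-incubated 4 hr.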

The target in assay [20] is Nuclear receptor subfamily 1 group I member 2 (Homo sapiens) (UniProt O75469). Briefly: Human pregnane X receptor (PXR) small molecule agonists, qHTS assay (AID 1346982). Further: potency means the concentration at half of the fitted maximal effect; nearly all actives have a fitted effect of over 35% in size. A digest of the protocol: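 Reporter HepG2 cells expressing PXR-Luc are cultured in charcoal-stripped FBS (5%), treated with compounds for 24 hr at 37 C, and assayed by ONE-Glo luminescence after 30 min at room temperature.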

Molecules are shown by their SMILES. “And” between values parts separate entries of the source, which are not always exact repeats. Identical values can stand only once. Inconclusive results are not listed. The source made the active and inactive calls. Unless noted, the call rests on the fitted dose curve; in most records, active means well fitted curve in the direction sought with a large enough effect in the repeat runs; inconclusive means weak or mixed curves; inactive means no such curve, though single readings can be large; an effect the other way counts as inactive or inconclusive.

Chain of Thyrotropin-releasing hormone receptor (Homo sapiens) (P34981 whole entry, looked up): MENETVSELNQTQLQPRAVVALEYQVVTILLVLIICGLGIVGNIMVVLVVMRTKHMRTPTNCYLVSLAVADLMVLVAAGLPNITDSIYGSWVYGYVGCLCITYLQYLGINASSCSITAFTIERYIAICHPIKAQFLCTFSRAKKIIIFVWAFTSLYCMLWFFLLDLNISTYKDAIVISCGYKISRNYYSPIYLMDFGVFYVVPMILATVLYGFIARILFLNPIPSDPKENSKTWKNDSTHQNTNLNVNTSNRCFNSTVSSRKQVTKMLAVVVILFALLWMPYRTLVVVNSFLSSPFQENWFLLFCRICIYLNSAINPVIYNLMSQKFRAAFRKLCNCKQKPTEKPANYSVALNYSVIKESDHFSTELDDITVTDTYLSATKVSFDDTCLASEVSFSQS
Chain of Nuclear receptor subfamily 1 group I member 2 (Homo sapiens) (O75469 whole entry, looked up): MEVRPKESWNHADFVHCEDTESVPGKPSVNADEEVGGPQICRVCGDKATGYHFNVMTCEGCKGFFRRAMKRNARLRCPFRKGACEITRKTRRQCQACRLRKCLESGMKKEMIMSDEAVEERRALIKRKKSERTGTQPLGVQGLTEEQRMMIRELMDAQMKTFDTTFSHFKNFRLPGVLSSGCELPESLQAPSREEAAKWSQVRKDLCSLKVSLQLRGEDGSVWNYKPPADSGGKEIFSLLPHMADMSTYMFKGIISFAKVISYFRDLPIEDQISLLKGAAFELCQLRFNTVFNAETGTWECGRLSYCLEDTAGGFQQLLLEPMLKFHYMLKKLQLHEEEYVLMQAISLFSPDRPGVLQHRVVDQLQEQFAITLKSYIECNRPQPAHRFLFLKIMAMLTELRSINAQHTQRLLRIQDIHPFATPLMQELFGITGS
Chain of Luciferin 4-monooxygenase (Photinus pyralis) (P08659 whole entry, looked up): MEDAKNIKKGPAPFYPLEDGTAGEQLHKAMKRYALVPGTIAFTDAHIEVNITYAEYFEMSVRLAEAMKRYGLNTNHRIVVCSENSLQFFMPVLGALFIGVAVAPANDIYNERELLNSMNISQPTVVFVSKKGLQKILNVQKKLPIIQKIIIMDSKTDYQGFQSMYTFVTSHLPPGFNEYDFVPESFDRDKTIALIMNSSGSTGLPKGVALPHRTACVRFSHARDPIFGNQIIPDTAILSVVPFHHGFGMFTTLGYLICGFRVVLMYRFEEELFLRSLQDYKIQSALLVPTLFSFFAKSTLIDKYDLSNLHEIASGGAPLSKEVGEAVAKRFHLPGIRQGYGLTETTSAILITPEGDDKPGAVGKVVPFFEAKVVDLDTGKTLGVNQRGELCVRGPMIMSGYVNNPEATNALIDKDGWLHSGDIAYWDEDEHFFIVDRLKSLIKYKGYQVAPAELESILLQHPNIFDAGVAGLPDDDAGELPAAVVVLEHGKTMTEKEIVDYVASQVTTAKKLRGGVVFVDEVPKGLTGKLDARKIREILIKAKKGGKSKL
Chain of Retinoic acid receptor RXR-alpha (Homo sapiens) (P19793 whole entry, looked up): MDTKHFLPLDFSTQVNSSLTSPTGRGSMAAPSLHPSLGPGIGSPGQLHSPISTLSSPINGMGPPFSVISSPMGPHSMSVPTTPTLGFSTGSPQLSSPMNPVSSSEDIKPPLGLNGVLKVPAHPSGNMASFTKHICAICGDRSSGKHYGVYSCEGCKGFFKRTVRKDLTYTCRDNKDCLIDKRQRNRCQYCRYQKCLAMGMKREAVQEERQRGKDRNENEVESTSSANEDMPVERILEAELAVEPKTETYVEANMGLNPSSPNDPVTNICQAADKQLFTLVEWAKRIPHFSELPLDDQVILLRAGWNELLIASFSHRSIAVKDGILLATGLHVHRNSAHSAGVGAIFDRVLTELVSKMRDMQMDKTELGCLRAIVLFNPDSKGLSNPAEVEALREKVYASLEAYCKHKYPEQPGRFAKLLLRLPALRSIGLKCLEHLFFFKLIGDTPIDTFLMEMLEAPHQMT
Chain of Cytochrome P450 2C9 (Homo sapiens) (P11712 whole entry, looked up): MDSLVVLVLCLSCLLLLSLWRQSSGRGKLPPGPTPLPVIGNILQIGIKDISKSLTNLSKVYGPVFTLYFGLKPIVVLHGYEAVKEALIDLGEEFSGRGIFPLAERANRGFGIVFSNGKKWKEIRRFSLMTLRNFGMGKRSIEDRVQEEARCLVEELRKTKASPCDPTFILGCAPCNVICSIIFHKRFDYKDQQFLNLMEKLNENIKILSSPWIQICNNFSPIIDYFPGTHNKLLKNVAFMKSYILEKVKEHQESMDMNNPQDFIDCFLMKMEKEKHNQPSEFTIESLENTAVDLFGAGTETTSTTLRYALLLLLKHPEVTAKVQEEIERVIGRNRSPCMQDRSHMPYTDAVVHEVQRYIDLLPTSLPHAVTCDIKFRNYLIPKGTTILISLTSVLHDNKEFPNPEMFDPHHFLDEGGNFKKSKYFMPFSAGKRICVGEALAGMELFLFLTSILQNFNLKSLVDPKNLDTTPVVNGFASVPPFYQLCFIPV

On to `OCC(c1ccc(Cl)cc1)c1ccc(Cl)cc1`, for which the Potency result in [1], in assay [4] and in assay [13] was “inactive” throughout. Also, the Potency in [2] was 43.3 µM (active); in assay [3] it was 48.6 µM (active); in assay [5] it was 34.7 µM (active); in assay [6], 24.5 µM (active); in assay [7] it was 38.9 µM (active); in [8], 38.9 µM (active). Also, the Potency is 38.9 µM (active) in assay [9], 43.6 µM (active) in assay [10], 30.9 µM (active) in [11] and 12.6 µM (active) in [14]. Also, the outcome in [12] was inactive.
Turning to `O=C(Nc1ccccc1-c1ccc(Cl)cc1)c1cccnc1Cl`, the Potency entry in assay [15], in [16], in assay [17], in [18], in assay [19] and in assay [13] was “inactive” throughout. In assay [14], the Potency result is “inactive”. In addition, the Potency in [7] was 41.2 µM (active); in assay [8] it was 46.3 µM (active); in assay [9], 46.3 µM (active); in assay [10] it was 46.3 µM (active); in assay [20] it was 10.3 µM (active). Also, the result in [12] was inactive.
Consider `CCC(C)=O`, for which, in assay [1], the Potency entry was “inactive”.
As to `CC1COC(Cn2cncn2)(c2ccc(Oc3ccc(Cl)cc3)cc2Cl)O1` (stereo unspecified), the Potency result in [15], in [2], in [4], in [6], in assay [7] and in assay [10] was “inactive” each time. In [19], the Potency entry was “inactive”. Besides, the Potency was 27.3 µM (active) in assay [3]; 19.5 µM (active) in assay [5]; 19.5 µM (active) in assay [11]; 43.3 µM (active) in assay [13]; 61.1 µM (active) in assay [20]; 1.12 µM (active) in [14].
For the molecule `O=C(c1ccc(Cl)cc1)c1ccc(Cl)cc1`, in assay [1], the Potency result is “inactive”.
In the case of `COc1ccc(C(c2ccc(OC)cc2)C(Cl)(Cl)Cl)cc1`, the Potency result in assay [15], in assay [2], in [3], in assay [16], in assay [17] and in [6] was “inactive” throughout. The Potency entry in [7], in assay [8] and in assay [9] was “inactive” throughout. Besides, the Potency in assay [5] was 48.7 µM (active); in [11], 48.7 µM (active); in assay [20] it was 17.1 µM (active); in assay [14], 1.82 µM (active). Besides, in assay [12], the outcome was inactive.
Take `CC(c1ccccc1)(c1ccc(O)cc1)c1ccc(O)cc1`: the Potency in [3] was 61.1 µM (active); in [5], 43.6 µM (active); in assay [7], 43.6 µM (active); in [8], 38.9 µM (active); in assay [9], 43.6 µM (active); in assay [20], 17.2 µM (active). Moreover, the Potency in assay [14] was 8.94 µM (active). The Potency result in assay [4], in [16], in assay [17], in assay [18] and in assay [10] was “inactive” each time. Also, the molecule was classed as inactive in assay [12].
On to `CN1CSC(=S)N(C)C1`, for which the Potency result in assay [15], in assay [4], in assay [6], in assay [10] and in assay [13] was “inactive” each time. Further, the Potency in assay [3] was 6.08 µM (active) and 13.6 µM (active); in [16], 4.83 µM (active) and 15.3 µM (active); in assay [17] it was 5.42 µM (active) and 7.67 µM (active); in [18] it was 17.3 µM (active); in assay [5], 17.3 µM (active) and 24.5 µM (active); in [7], 10.9 µM (active) and 27.5 µM (active). For the same molecule, the Potency is 12.2 µM (active) and 10.9 µM (active) in [8]; 10.9 µM (active) and 21.8 µM (active) in [9]; 17.3 µM (active) and 24.5 µM (active) in assay [11]; 3.05 µM (active) and 13.6 µM (active) in [19]; 5.43 µM (active) in assay [20]; 8.91 µM (active) in [14]. The outcome in [12] was inactive.
`ClC1=C(Cl)[C@]2(Cl)[C@@H]3[C@@H](Cl)[C@H]4O[C@H]4[C@@H]3C1(Cl)C2(Cl)Cl`: the Potency entry in assay [4], in assay [16], in assay [17], in assay [19] and in assay [13] was “inactive” throughout. Moreover, the Potency in assay [6] was 54.9 µM (active); in assay [20] it was 30.6 µM (active); in assay [14], 39.9 µM (active).
`CC(C)(C)c1cc(C(C)(C)C)c(O)c(C(C)(C)C)c1`: the Potency in [1] is 15.5 µM (active).
Consider `Oc1c(I)cc(I)cc1I`, for which the Potency result in assay [3], in assay [4], in assay [16], in assay [17], in [18] and in [5] was “inactive” in each case. For the same molecule, the Potency result in [6], in [7], in [8], in [9], in assay [10] and in assay [11] was “inactive” throughout. Also, the Potency entry in [19] and in assay [13] was “inactive” each time. Also, the Potency in [14] was 56.4 µM (active).
